The campaign covered roughly 16,000 compounds. About 5,800 (36%) were called active. Another 23% or so got no clear call; they are omitted. The call rests on the fitted dose curve; in most records, active means well fitted curve in the direction sought with a large enough effect; inconclusive means small, poorly fitted or top-dose-only effect, or effect the other way; inactive means no such curve, though single readings can be large or run the other way. This is one part of the list.
Target: Cytochrome P450 2C19 (Homo sapiens) (UniProt P33261)
Sequence (P33261 whole entry, looked up): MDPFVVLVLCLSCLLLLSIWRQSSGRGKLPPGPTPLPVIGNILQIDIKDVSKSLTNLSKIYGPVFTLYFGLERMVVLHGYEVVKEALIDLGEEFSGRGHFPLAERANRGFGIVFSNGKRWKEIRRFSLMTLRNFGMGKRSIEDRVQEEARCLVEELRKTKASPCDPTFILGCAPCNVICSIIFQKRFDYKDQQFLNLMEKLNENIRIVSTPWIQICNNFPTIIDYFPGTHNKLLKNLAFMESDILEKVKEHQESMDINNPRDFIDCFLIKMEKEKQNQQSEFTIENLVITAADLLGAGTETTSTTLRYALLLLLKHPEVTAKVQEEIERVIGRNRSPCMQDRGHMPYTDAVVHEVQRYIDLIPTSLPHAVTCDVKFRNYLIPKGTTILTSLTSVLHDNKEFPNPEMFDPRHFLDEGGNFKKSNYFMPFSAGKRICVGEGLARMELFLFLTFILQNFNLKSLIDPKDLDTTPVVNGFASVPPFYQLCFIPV
Test: Cytochrome panel assay with activity outcomes
Conditions: recombinant CYP, pro-luciferin dealkylation, luminescence, p450-cyp2c19; series mostly up to 57.1 µM
On the % scale 0 is the no-effect control and ±100 the full control effect.

| Structure (SMILES) | AC50 | activity, negative = inhibition |
| --- | --- | --- |
| CN1CCN(c2ncc3ncc(=O)n(Cc4ccc(F)cc4)c3n2)CC1 | inactive |  |
| O=C(CSc1nnc(-c2ccncc2)n1Cc1ccccc1)Nc1nccs1 | 1.78 µM (active) |  |
| CCC/C=C(\CCC)C(NS(=O)(=O)c1ccc(C(F)(F)F)cc1)c1ccc(C(=O)OC)cc1 (centres undefined) | 2.51 µM (active) |  |
| Clc1ccc(CSCCc2ccncc2)cc1Cl | 0.1 µM (active) |  |
| Cc1ccc(S(=O)(=O)CCc2nnc(NC(=O)COc3cccc(C)c3)s2)cc1 | inactive |  |
| C[C@@H]1CCc2cc(F)cc3c(=O)c(C(=O)O)cn1c23 |  | -0.104% [at 25.6 µM] (inactive) |
| CC1CCN(S(=O)(=O)c2ccc3c(c2)C(=NO)c2cc(S(=O)(=O)N4CCC(C)CC4)ccc2-3)CC1 | 4.47 µM (active) |  |
| COc1ccccc1-c1cncnc1NCc1cccs1 | 2 µM (active) |  |
| Cc1cc(C)c(NC(=O)CS(=O)CC(=O)NCCCc2ccccc2)c(C)c1 (centres undefined) | inactive |  |
| CC(C)Cn1c(-c2nn(C)cc2Cl)n[nH]c1=S | 15.8 µM (active) |  |
| COc1ccc([C@@H](Nc2ncccn2)c2cc3c(cc2O)OCO3)cc1 | 0.316 µM (active) |  |
| Cc1ccccc1-c1nc(Nc2ccncc2)c2ccccc2n1 | inactive |  |
| O=C(c1ccco1)N(CCC(c1ccccc1)c1ccco1)Cc1ccco1 (centres undefined) | 3.98 µM (active) |  |
| CC1=Nc2ccccc2/C1=C\c1nc(-c2ccc(C(F)(F)F)cc2)oc1O | 14.1 µM (active) |  |
| O=C(Nc1cnc2ccccc2c1)c1cccc(-n2cnnn2)c1 | inactive |  |
| C[C@H](CCC(=O)NCC(=O)O)[C@H]1CC[C@H]2[C@H]3[C@@H](C[C@@H](O)[C@]12C)[C@]1(C)CC[C@H](O)C[C@@H]1C[C@@H]3O | inactive |  |
| O=C(OCc1ccc(Cl)cc1Cl)c1cccnc1Cl | 0.355 µM (active) |  |
| CC(C)=CCC/C(C)=C/CO/N=C1/C[C@@H](O)[C@@H](O)[C@@H]2[C@@H]3C(=O)N(C[C@@H]4CCCO4)C(=O)[C@H]3CC[C@@H]12 |  | 29.8% [at 11.4 µM] (inactive) |
| CC(=O)NC1=NC(=O)CS1 | inactive |  |
| CCOC(=O)c1cccc(C(=O)OCC)n1 | inactive |  |
| Cn1cc(-c2nc3cnc(Oc4ccccc4)nc3n(CCC#N)c2=O)c2ccccc21 | inactive |  |
| COc1cc(OC)cc(C(=O)NC(=S)NCCc2ccccc2)c1 | 2.51 µM (active) |  |
| COC(=O)[C@H](C)NC(=O)C/C=C\[C@@H](C)[C@H]1C=C[C@H](O)[C@@H](CO)O1 |  | -2.78% [at 11.4 µM] (inactive) |

| Structure (SMILES) | AC50 | activity, negative = inhibition |
| --- | --- | --- |
| COc1cccc(-c2nc(N(C)Cc3ccco3)c3ccccc3n2)c1 | 20 µM (active) |  |
| CCCn1nc2cc(C(=O)NCc3ccccc3OC)ccc2c1OCC | 20 µM (active) |  |
| CC(=O)N1N=C(c2cccc([N+](=O)[O-])c2)OC1c1ccc(Cl)cc1Cl (centres undefined) | 0.447 µM (active) |  |
| O=C1c2ccccc2NC(c2ccc3c(c2)OCO3)N1O (centres undefined) | 10 µM (active) |  |
| O=C(c1cccc(F)c1)N1CCC2(CCCN(c3ncccn3)C2)CC1 | 6.31 µM (active) |  |
| C=CCNc1nc(SCC=C)nc2ccsc12 | 8.91 µM (active) |  |
| CCc1sc(-c2c(C#N)c(N)nc3c2CCCCCC3)cc1[N+](=O)[O-] | 3.98 µM (active) |  |
| [Cu].[O-]/N=C1/C(=[OH+])Nc2ccccc21.[O-]Nc1c(O)[nH]c2ccccc12 |  | 2.58% [at 11.4 µM] (inactive) |
| COc1cc2nc(N3CC=[N+](C(=O)c4ccco4)CC3)nc(N)c2cc1OC | inactive |  |
| CN(C)c1ncc2nc(-c3ccc(F)cc3)c(=O)n(C)c2n1 | inactive |  |
| CC(C)(C)CC(C)(C)c1ccc(OCOCCOCCO)c(Cc2cc(C(C)(C)CC(C)(C)C)cc(Cc3cc(C(C)(C)CC(C)(C)C)ccc3OCOCCOCCO)c2OCOCCOCCO)c1 |  | -27.9% [at 25.6 µM] (inactive) |
| CN(CC(=O)Nc1cccc2c1CCCC2)S(=O)(=O)c1ccc(Br)cc1 | 5.01 µM (active) |  |
| C[C@@H]1/C=C\CC(=O)OC[C@H](C)C(=O)N2CCC[C@@H]2C(=O)OC1 |  | 72.6% [at 11.4 µM] (inactive) |
| CC(C)C(=O)NCCn1ccc2ccccc21 | 6.31 µM (active) |  |
| Cc1ccccc1-c1ccc2ncnc(N(C)C)c2c1 | 7.94 µM (active) |  |
| COC(=O)[C@@]1(Cc2ccc(OC)cc2)[C@@H]2[C@@H](CC(=O)[C@H]2CC(=O)C(=O)N(C)C)CN1C(=O)c1ccccc1 | inactive |  |
| CC(=O)OC[C@@H]1O[C@H](C/C=N\O[C@@H]2O[C@H](COC(C)=O)[C@@H](OC(C)=O)[C@H](OC(C)=O)[C@H]2OC(C)=O)C=C[C@@H]1OC(C)=O |  | 12.3% [at 11.4 µM] (inactive) |
| Cc1ccc(/C(C#N)=C/c2cccc([N+](=O)[O-])c2)cc1 |  | 8.97% [at 11.4 µM] (inactive) |
| CCCCCc1nnc(NC(=O)C(=O)OCC)s1 | inactive |  |
| Cc1ncc(CO)c(CO)c1O |  | -13.5% [at 25.6 µM] (inactive) |
| COc1ccccc1CNc1ncnc2ccc(-c3cccc(C#N)c3)cc12 | 5.01 µM (active) |  |
| CN1CCCC2(CCN(S(=O)(=O)c3ccccc3)CC2)C1 | inactive |  |
| COc1ccc(C2C(C(=O)N3CCN(C)CC3)c3ccccc3C(=O)N2C2CCCCC2)cc1 (centres undefined) | inactive |  |

| Structure (SMILES) | AC50 | activity, negative = inhibition |
| --- | --- | --- |
| CC(=C\C(=O)O)/C(=C/c1ccccc1)C(=O)O | inactive |  |
| OC(c1ccccc1)(c1ccc(F)cc1)C(c1ccccc1)N1CCOCC1 (centres undefined) | 2.82 µM (active) |  |
| COc1ccc(S(=O)(=O)n2ccc(-c3cnc(-c4ccccc4)s3)n2)cc1 | 1.58 µM (active) |  |
| c1ccc2c(Nc3ccncc3)nc(-c3ccc4c(c3)OCO4)nc2c1 | 3.98 µM (active) |  |
| CCOC(=O)N/N=C1/C[C@@H](O)[C@@H](O)[C@@H]2[C@@H]3C(=O)N(Cc4ccccc4)C(=O)[C@H]3CC[C@@H]12 |  | 11.9% [at 11.4 µM] (inactive) |
| CC(C)(C)C(=O)NC(=S)NCCc1ccccc1 | 2.51 µM (active) |  |
| CC(=O)N1CCC2(CCCN(C(c3ccccc3)c3ccccc3)C2)CC1 | 15.8 µM (active) |  |
| COc1cccc(-c2ccc3ncnc(NC4CCNCC4)c3c2)c1 | 6.31 µM (active) |  |
| Cc1ccc(S(=O)(=O)N(CCCN2CCCC2=O)Cc2cc3c(C)ccc(C)c3[nH]c2=O)cc1 | 11.2 µM (active) |  |
| CN(C)Cc1ccccc1-c1nc(N(C)Cc2ccco2)c2ccccc2n1 | inactive |  |
| NS(=O)(=O)c1cc(Cl)c(Cl)c(S(N)(=O)=O)c1 |  | 26.8% [at 25.6 µM] (inactive) |
| O=C(O)[C@H]1CCCC[C@@H]1C(=O)Nc1nc2ccccc2[nH]1 |  | 26.5% [at 11.4 µM] (inactive) |
| COc1cc([C@@H](O)CO)ccc1OS(=O)(=O)O | inactive |  |
| CS(=O)(=O)N1CCC2(CC1)CN(c1cccc(-c3ccccc3)c1)C2 | inactive |  |
| CCCCNc1ccc(C(=O)OCCOCCOCCOCCOCCOCCOCCOCCOCCOC)cc1 | inactive |  |
| C[N+](C)(C)CC(=O)O | inactive |  |
| CC[C@@]12CCCN3CCc4c(n(c5ccccc45)[C@](O)(C(=O)OC)C1)[C@H]32 | inactive |  |
| O=C(CC(=O)c1ccncc1)c1ccccc1 | 0.398 µM (active) |  |
| COc1cc(C)ccc1OCCCOc1ccccc1Br | 0.501 µM (active) |  |
| CN(C)c1ccc(-c2cc(N(C)Cc3ccco3)ncn2)cc1 | 10 µM (active) |  |
| CN(C)c1ncc2nc(-c3ccccc3)c(=O)n(CCc3ccccc3)c2n1 | inactive |  |
| C/C=C\C(=O)N(CC)c1ccccc1C | inactive |  |
| O=C(c1ccc(Oc2ccc(C(F)(F)F)cn2)cc1)N1CCN(c2ccccc2)CC1 | 10 µM (active) |  |

| Structure (SMILES) | AC50 | activity, negative = inhibition |
| --- | --- | --- |
| O=C(NC1CCCCC1)c1sc(=S)n2c1[nH]c(=O)c1ccccc12 | 4.47 µM (active) |  |
| COc1cccc(OCC(=O)NN=C2c3ccccc3-c3ccccc32)c1 | 0.708 µM (active) |  |
| O=C1CN(C(=O)c2ccc(Br)o2)C(c2ccc(F)cc2)c2cc(Cl)ccc2N1 (centres undefined) | 7.94 µM (active) |  |
| CNC[C@H](O)[C@H](O)[C@H](O)[C@H](O)CO |  | 16.6% [at 25.6 µM] (inactive) |
| CCOC(=O)/C(C#N)=C\c1ccc(OCC(=O)Nc2ccc(C)cc2C)c(OC)c1 | 2.82 µM (active) |  |
| O=C(Nc1cccc2ccccc12)c1cn(-c2ccccc2)nc1-c1cccs1 | 6.31 µM (active) |  |
| CC1=CC(C)(C)N(C)C(=O)N1c1ccc(Cl)cc1 | 15.8 µM (active) |  |
| O=C(NCc1ccccc1)c1ccc2c(c1)C(=O)N(CC1CCCO1)C2=O (centres undefined) | inactive |  |
| O=C(NCC1COc2ccccc2O1)C1CCN(S(=O)(=O)c2cccc3nsnc23)CC1 (centres undefined) | 14.1 µM (active) |  |
| CCNc1ncc2nc(-c3ccccc3)c(=O)n(CCc3ccccc3)c2n1 | 1 µM (active) |  |
| Oc1ccc2ccccc2c1C=NCc1c(O)ccc2ccccc12 |  | -16.5% [at 11.4 µM] (inactive) |
| COc1cccc(Cn2c(=O)c(CCc3ccccc3)nc3cnc(OC)nc32)c1 | 15.8 µM (active) |  |
| O=C1CN(c2nc(-c3ccccc3)c3cc(Br)ccc3n2)c2ccccc2N1 | inactive |  |
| COc1ccc(CNc2ccnc(-c3ccccc3Cl)n2)c(OC)c1 | 1.26 µM (active) |  |
| COc1cccc(-c2cc(=O)c3ccccc3o2)c1N | 6.31 µM (active) |  |
| Cc1cccc(NC(=S)Nc2ccc(Br)cc2)c1 | 0.708 µM (active) |  |
| Cc1ccc(NC(=O)CN2C(=O)S/C(=C\c3cccn3C)C2=O)cc1 | inactive |  |
| COc1ccccc1NC(=O)CN1CCN(CC(=O)Nc2ccc(OCc3ccccc3)cc2)CC1 | 0.631 µM (active) |  |
| C[C@@H]1Cc2ccccc2N1NC(=O)c1ccc(Cl)c(S(N)=O)c1 (some centres undefined) |  | -36.6% [at 25.6 µM] (inactive) |
| Cc1nc2ccccn2c1/C(O)=C1\C(=O)C(=O)N(CCN2CCOCC2)C1c1cccnc1 (centres undefined) | inactive |  |
